SMILES strings stand for the structures. Records with an inconclusive call do not appear. The source made the active and inactive calls. Rule for the calls: active = hit-call score of the fitted dose curve at least 0.9, where 1 is the maximum; inconclusive = response in the unintended direction; inactive = score below 0.9.

Glucocorticoid receptor (Homo sapiens), sequence (P04150 whole entry, looked up): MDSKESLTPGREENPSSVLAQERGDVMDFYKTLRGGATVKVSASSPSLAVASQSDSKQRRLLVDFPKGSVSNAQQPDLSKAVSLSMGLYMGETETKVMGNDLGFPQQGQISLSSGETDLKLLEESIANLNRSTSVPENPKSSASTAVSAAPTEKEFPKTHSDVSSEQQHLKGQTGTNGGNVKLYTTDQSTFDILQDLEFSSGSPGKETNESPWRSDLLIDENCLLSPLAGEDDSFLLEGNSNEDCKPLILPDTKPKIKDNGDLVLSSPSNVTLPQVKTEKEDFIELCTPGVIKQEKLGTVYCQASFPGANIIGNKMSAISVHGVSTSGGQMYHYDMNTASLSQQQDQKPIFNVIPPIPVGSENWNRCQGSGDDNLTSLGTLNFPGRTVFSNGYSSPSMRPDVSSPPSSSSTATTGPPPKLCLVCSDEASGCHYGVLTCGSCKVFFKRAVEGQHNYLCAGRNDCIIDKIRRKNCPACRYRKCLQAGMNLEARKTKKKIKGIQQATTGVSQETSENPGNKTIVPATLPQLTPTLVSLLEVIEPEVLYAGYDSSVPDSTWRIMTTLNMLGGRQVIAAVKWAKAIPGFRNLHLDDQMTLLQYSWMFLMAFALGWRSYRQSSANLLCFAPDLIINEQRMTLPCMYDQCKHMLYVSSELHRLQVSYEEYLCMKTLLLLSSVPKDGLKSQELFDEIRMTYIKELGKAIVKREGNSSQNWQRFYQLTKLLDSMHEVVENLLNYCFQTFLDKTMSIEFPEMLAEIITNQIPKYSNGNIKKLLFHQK

This experiment concerns the target Glucocorticoid receptor (Homo sapiens) (UniProt P04150). Briefly: ATG_GR_TRANS: Attagene TRANS-FACTORIAL HepG2 Assay for human Glucocorticoid Receptor (GR) (AID 2282978).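 Note: activators score as hits since higher reporter transcript over DMSO is fitted.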 As to conditions: HepG2 Attagene TRANS GR reporter, mRNA transcription. As to the method: ATG_TRANS is a cell-based, multiplexed-readout assay that uses HepG2, a human liver cell line, with measurements taken at 24 hours after chemical dosing in a 24-well plate.ATG_GR_TRANS is one of 30 assay component(s) measured or calculated from the ATG_TRANS assay. It is designed to make measurements of mRNA induction, a form of inducible reporter, as detected with fluorescence intensity signals by Reverse transcription polymerase chain reaction (RT-PCR) and Capillary electrophoresis technology.Data from the assay component ATG_GR_TRANS was analyzed into 1 assay endpoint. This assay endpoint, ATG_GR_TRANS, was analyzed in the positive analysis fitting direction relative to DMSO as the negative control and baseline of activity. Using a type of inducible reporter, measures of mRNA for gain-of-signal activity can be used to understand the reporter gene at the transcription factor-level as they relate to the gene NR3C1. Furthermore, this assay endpoint can be referred to as a primary readout, because this assay has produced multiple assay endpoints where this one serves a reporter gene function. To generalize the intended target to other relatable targets, this assay endpoint is annotated to the nuclear receptor intended target family, where the subfamily is steroidal.
Human liver HepG2 cells are transiently transfected with multiple reporter transcription units (MRTUs) in 6-well plates using FuGene 6 reagent (Roche; 3 ml FuGene/1 mg DNA). The MRTU constructs are regulated by a cis-regulating element (promoter). […] A major difference between the CIS and TRANS system is that in CIS activities of endogenous TFs are measured, whereas the TRANS assay evaluates changes in activities of exogenous, chimeric NR-Gal4 proteins. […] At the end of 24 hour incubation, total RNA was isolated using TriZol reagent (Invitrogen). The isolated RNA is then reverse-transcribed using oligo(dT) primer and Mo-MLV reverse transcriptase (Invitrogen) with DNAse I (Ambion) treatment for 30 min. The one-tenth of the produced cDNA was amplified by PCR using Taq DNA polymerase (Invitrogen) and two reporter sequence-specific primers. The PCR products were fluorescently labeled by primer extension with 6-arboxyfluorescein (6-FAM) 5'-labeled reporter sequence-specific primer (2 min at 95 C, 20 s at 68 C and 10 min at 72 C) and these products were digested with 5U of HpaI (New England Biolabs) for 2h at 37 C. The fragments were purified using Qiaquick PCR columns (Qiagen), analyzed on an ABI 3130xL genetic analyzer (Applied Biosystems) with peak positions identified by using a set of X-rhodamine (ROX)-labeled MapMarker1000 molecular weight standards (BioVentures). The raw capillary electrophoresis data was processed using Attagraph software (Attagene).
On to `COc1ccc(O)c(C(C)(C)C)c1`, for which the molecule was called inactive.
Turning to `CC(C)(c1ccccc1)c1ccc(O)cc1`, the call was inactive.
The value for `NS(=O)(=O)C(F)(F)C(F)(F)C(F)(F)C(F)(F)C(F)(F)C(F)(F)C(F)(F)C(F)(F)F` was “inactive”; that for `CCC(C)c1cc([N+](=O)[O-])cc([N+](=O)[O-])c1O` (configuration not stated) was “inactive”; that for `O=C(O)C(F)(F)C(F)(F)C(F)(F)C(F)(F)C(F)(F)C(F)(F)C(F)(F)C(F)(F)C(F)(F)F` was “inactive”.
To `CC1=C2C[C@H]3[C@@H](CC=C4C[C@@H](O)CC[C@@]43C)[C@@H]2CC[C@]12O[C@@H]1C[C@H](C)CN[C@H]1[C@H]2C` belongs “inactive”.
Regarding `Cc1ccccc1O`, the outcome was inactive.
As to `CCC(=O)O[C@H]1CC[C@H]2[C@@H]3CCC4=CC(=O)CC[C@]4(C)[C@H]3CC[C@]12C`, the molecule was called inactive.
As to `ClC(Cl)=C(c1ccc(Cl)cc1)c1ccc(Cl)cc1`, the result was inactive.
To `Oc1c(Cl)c(Cl)c(Cl)c(Cl)c1Cl` belongs “inactive”; to `O=C(N[C@H]1CN2CCC1CC2)c1cc2ccoc2cn1`, “inactive”; to `Clc1ccc(C(c2ccccc2Cl)C(Cl)(Cl)Cl)cc1` (configuration not stated), “inactive”.
To `Nc1ccc(-c2ccc(N)cc2)cc1` belongs “inactive”; to `CC(c1ccc(O)cc1)(c1ccc(O)cc1)c1ccc(O)cc1`, “inactive”; to `C[C@]12CCC(=O)C=C1CC[C@@H]1[C@@H]2CC[C@@]2(C)[C@H]1CC[C@]2(C)O`, “inactive”.
As for `CCCCCCOC(=O)c1ccccc1C(=O)OCCCCCC`, the call was inactive.
For the molecule `CC#Cc1cc(C)nc(Nc2ccccc2)n1`, the molecule was called inactive.
With `c1ccc(-c2ccccc2)cc1`, the outcome was inactive.
Turning to `ClC1=C(Cl)[C@]2(Cl)[C@@H]3[C@@H](Cl)[C@H]4O[C@H]4[C@@H]3C1(Cl)C2(Cl)Cl`, the molecule was classed as inactive.
To `OCC(O)CO` belongs “inactive”; to `CCOC(=O)C(O)(c1ccc(Cl)cc1)c1ccc(Cl)cc1`, “inactive”.
To `O=C(O)C(F)(F)C(F)(F)C(F)(F)C(F)(F)C(F)(F)F` belongs “inactive”; to `CN(C)CCO`, “inactive”; to `O=C(NC(=O)c1cc(F)c(F)cc1Cl)Nc1cc(F)ccc1N1CCC(C(=O)O)CC1`, “inactive”.
As to `Nn1cnnc1`, the result was inactive.
Take `O=S(=O)(O)C(F)(F)C(F)(F)C(F)(F)C(F)(F)C(F)(F)C(F)(F)F`: the outcome was inactive.
`Cc1cc(O)ccc1Cl`: the molecule was classed as inactive.
For the molecule `Cc1ccc(O)c(C)c1`, the molecule was called inactive.
`ClC1=C(Cl)[C@]2(Cl)[C@@H]3[C@@H]4C[C@@H]([C@H]5O[C@@H]45)[C@@H]3[C@@]1(Cl)C2(Cl)Cl`: the result was inactive.
The value for `O=C(O)C(F)(F)C(F)(F)C(F)(F)C(F)(F)C(F)(F)C(F)(F)C(F)(F)C(F)(F)F` was “inactive”; that for `Clc1ccc(Cl)cc1` was “inactive”.
For the molecule `Sc1ccccc1`, the result was inactive.
For `ClC1=C(Cl)[C@]2(Cl)[C@@H]3[C@H]4C[C@H]([C@@H]5O[C@H]45)[C@@H]3[C@@]1(Cl)C2(Cl)Cl`, the outcome was inactive.
The value for `Oc1ccc(C(c2ccc(O)cc2)(C(F)(F)F)C(F)(F)F)cc1` was “inactive”; that for `Clc1ccc(C(Cl)(Cl)Cl)cc1` was “inactive”.
Take `O=S(=O)(O)C(F)(F)C(F)(F)C(F)(F)C(F)(F)F`: the outcome was inactive.
Regarding `Cc1cccc(C)c1N`, the outcome was inactive.

The record behind these values is PubChem BioAssay (EPA / NIEHS).
